Source: PubChem BioAssay (NCATS)
Inconclusive results are not listed. Active and inactive are the calls of the source. Unless noted, the call rests on the fitted dose curve; in most records, active means well fitted curve in the direction sought with a large enough effect; inconclusive means small, poorly fitted or top-dose-only effect, or another doubt; inactive means no such curve, though single readings can be large; an effect the other way counts as inactive or inconclusive.

Experiments:
[1] = target: ATP-dependent 6-phosphofructokinase (Trypanosoma brucei brucei) (UniProt O15648); assay: qHTS Assay to Find Inhibitors of T. brucei phosphofructokinase: hit validation (AID 492961);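 further: luminescence reports ADP formed as PFK phosphorylates fructose-6-phosphate with ATP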
Outline: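 Measures ADP output of PFK (1.25 nM) at 0.1 mM ATP, 0.5 mM F6P, pH 8.0 TEA buffer with 5 mM MgCl2. No-enzyme wells define full inhibition; uninhibited enzyme wells define zero.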

[2] = target: Luciferin 4-monooxygenase (Photinus pyralis) (UniProt P08659); assay: Biochemical firefly luciferase enzyme assay for NPC (AID 624030);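 further: purified P. pyralis luciferase at 10 nM with luciferin and ATP substrate; nearly all actives have a fitted effect of over 70% in size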
Outline: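 Direct inhibition of firefly luciferase enzyme (10 nM final, 50 mM Tris Acetate) assessed by luminescence within 5 minutes. Percent activity scaled between DMSO and PTC124 positive control, with concentration-effect curves classified by fit quality and response.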

[3] = S16 Schwann cell viability assay (CellTiter-Glo assay) (AID 624031);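 further: native untransfected S16 rat Schwann cells; cellular ATP luminescence as a viability measure; nearly all actives have a fitted effect of over 70% in size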
Outline: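 Parental S16 cells, 24 h compound, 37 °C. ATP-luminescence viability; DMSO = 0% activity, empty wells as reference; curves classified by fit quality and efficacy.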

[4] = S16 Schwann cell PMP22 intronic element beta-lactamase assay (AID 624044; calls by dose curve; further: nearly all actives have a fitted effect of over 15% in size)
Outline: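 Rat S16 Schwann cells with beta-Lac driven by a PMP22 intronic element, compound-treated 24 h at 37 °C. LiveBLAzer FRET B/G read: 460 nm normalized to potassium clavulanate vs DMSO; 535 nm FRET as viability; concentration-effect curves classified.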

7G8 = assay: qHTS profiling for inhibitors of Plasmodium falciparum proliferation (AID 504749); further: nearly all actives have a fitted effect of over 60% in size; conditions: P. falciparum in erythrocytes, SYBR Green DNA, 72 h; series mostly up to 12.8 µM
Outline: (§1)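 Three-day growth assay of blood-stage parasites in erythrocytes (0.3% parasitemia, 2.5% hematocrit) at 37 C, 5% CO2, quantified by SYBR Green DNA staining after overnight detergent lysis.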

ATS95 = assay: as above; conditions: P. falciparum in erythrocytes, SYBR Green DNA, 72 h; series mostly up to 12.8 µM
Outline: as §1

CP191 = assay: as above; conditions: P. falciparum in erythrocytes, SYBR Green DNA, 72 h; series mostly up to 12.8 µM
Outline: as §1

CP192 = assay: as above; conditions: P. falciparum in erythrocytes, SYBR Green DNA, 72 h; series mostly up to 28.7 µM
Outline: as §1

CP215 = assay: as above; conditions: P. falciparum in erythrocytes, SYBR Green DNA, 72 h; series mostly up to 28.7 µM
Outline: as §1

CP268 = assay: as above; conditions: P. falciparum in erythrocytes, SYBR Green DNA, 72 h; series mostly up to 12.8 µM
Outline: as §1

CP297 = assay: as above; conditions: P. falciparum in erythrocytes, SYBR Green DNA, 72 h; series mostly up to 12.8 µM
Outline: as §1

CP315 = assay: as above; conditions: P. falciparum in erythrocytes, SYBR Green DNA, 72 h; series mostly up to 12.8 µM
Outline: as §1

DIV14 = assay: as above; conditions: P. falciparum in erythrocytes, SYBR Green DNA, 72 h; series mostly up to 12.8 µM
Outline: as §1

DIV17 = assay: as above; conditions: P. falciparum in erythrocytes, SYBR Green DNA, 72 h; series mostly up to 12.8 µM
Outline: as §1

ICS = assay: as above; conditions: P. falciparum in erythrocytes, SYBR Green DNA, 72 h; series mostly up to 12.8 µM
Outline: as §1

JCK = assay: as above; conditions: P. falciparum in erythrocytes, SYBR Green DNA, 72 h; series mostly up to 12.8 µM
Outline: as §1

W2 = assay: as above; conditions: P. falciparum in erythrocytes, SYBR Green DNA, 72 h; series mostly up to 12.8 µM
Outline: as §1

CP266 = assay: as above; conditions: P. falciparum in erythrocytes, SYBR Green DNA, 72 h; series mostly up to 28.7 µM
Outline: as §1

[5] = Confirmation and Secondary Assay for Modulators of Hemoglobin Beta Chain Splicing at IVS2 705 locus (AID 930);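 further: HeLa cells stably expressing the EGFP-705 splicing reporter; GFP fluorescence per well restored by corrected splicing of the IVS2-705 intron in EGFP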
Outline: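 Fluorescence gain (488 nm laser, 500-520 nm PMT) reflects restored correct splicing of a mutant IVS2-705 intron inside EGFP in stably transfected HeLa cells after 2-day compound treatment.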

[6] = target: Dual specificity protein kinase CLK4 (Homo sapiens) (UniProt Q9HAZ1); assay: qHTS Assay for Inhibitors of CDC-like Kinase 4 (ADP-Glo Assay) (AID 1771); further: nearly all actives have a fitted effect of over 70% in size; further: potency means the concentration at half of the fitted maximal effect
Outline: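 Clk4 (25 nM) was incubated 1 hr at room temperature with 100 uM RS repeat peptide and 1 uM ATP in buffer with 2 mM MgCl2, 0.5 mM EGTA, 2.5 mM DTT. ADP formed was quantified by ADP-Glo luminescence.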

Measured: Potency

Chain of Dual specificity protein kinase CLK4 (Homo sapiens) (Q9HAZ1 whole entry, looked up): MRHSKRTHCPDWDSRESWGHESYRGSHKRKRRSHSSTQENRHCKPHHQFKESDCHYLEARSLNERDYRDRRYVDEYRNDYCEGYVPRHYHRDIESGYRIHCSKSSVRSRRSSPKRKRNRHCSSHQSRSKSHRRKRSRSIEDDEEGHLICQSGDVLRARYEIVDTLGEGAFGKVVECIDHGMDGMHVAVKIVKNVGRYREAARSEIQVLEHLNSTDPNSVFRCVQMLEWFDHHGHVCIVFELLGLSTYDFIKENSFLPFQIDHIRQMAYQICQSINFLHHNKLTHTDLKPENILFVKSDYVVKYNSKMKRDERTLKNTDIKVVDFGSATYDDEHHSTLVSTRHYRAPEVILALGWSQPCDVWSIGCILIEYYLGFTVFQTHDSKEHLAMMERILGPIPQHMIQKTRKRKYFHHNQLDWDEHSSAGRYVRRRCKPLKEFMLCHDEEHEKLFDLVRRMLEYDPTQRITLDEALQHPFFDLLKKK
Chain of ATP-dependent 6-phosphofructokinase (Trypanosoma brucei brucei) (O15648 whole entry, looked up): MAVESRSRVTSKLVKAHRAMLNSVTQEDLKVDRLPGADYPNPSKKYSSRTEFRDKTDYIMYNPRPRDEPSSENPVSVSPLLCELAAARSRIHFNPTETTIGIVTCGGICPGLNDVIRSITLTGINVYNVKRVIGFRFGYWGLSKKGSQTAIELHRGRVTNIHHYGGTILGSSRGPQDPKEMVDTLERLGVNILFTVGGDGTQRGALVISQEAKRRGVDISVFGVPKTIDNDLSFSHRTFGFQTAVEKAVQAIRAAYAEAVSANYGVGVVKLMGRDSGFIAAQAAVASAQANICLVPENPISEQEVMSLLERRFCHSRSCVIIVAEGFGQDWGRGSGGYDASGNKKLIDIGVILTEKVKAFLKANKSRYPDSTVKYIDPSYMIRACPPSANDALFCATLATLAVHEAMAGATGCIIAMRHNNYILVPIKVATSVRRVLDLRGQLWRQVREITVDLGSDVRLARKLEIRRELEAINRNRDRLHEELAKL
Chain of Luciferin 4-monooxygenase (Photinus pyralis) (P08659 whole entry, looked up): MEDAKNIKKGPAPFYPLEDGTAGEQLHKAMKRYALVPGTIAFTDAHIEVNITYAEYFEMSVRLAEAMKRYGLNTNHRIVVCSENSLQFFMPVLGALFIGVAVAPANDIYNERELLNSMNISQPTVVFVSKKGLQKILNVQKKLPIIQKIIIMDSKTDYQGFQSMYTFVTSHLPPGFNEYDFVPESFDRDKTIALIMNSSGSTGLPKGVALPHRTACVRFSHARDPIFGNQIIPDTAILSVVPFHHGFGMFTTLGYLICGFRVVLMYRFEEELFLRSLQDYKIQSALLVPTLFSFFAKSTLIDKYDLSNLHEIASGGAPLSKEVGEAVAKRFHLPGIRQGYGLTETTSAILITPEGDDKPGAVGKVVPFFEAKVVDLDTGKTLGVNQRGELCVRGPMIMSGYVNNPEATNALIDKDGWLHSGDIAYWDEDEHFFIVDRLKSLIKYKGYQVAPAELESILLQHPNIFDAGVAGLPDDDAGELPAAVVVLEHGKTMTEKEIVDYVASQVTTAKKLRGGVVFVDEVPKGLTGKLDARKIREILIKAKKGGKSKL

NS(=O)(=O)c1cc([C@@]2(O)NC(=O)c3ccccc32)ccc1Cl
not listed: CP266 | [5] | [6]
inactive: all other assays above

C[N+]1(C)CCC[C@@H](OC(=O)C(O)(c2ccccc2)c2ccccc2)C1
not listed: CP192 | CP215 | CP315 | [5] | [6]
inactive: all other assays above

COc1ccccc1OC[C@H](O)COC(N)=O
not listed: [5] | [6]
inactive: all other assays above

CN(C)CCOC(c1ccccc1)c1ccccc1 (tested in a mixture with another compound)
inactive: [5]

CCCN[C@@H](C)C(=O)Nc1c(C)csc1C(=O)OC
not listed: [5] | [6]
inactive: all other assays above

CC1(C)Oc2ccc(C#N)cc2[C@H](N2CCCC2=O)[C@H]1O
not listed: [4] | [5] | [6]
inactive: all other assays above

C[C@@](N)(Cc1ccc(O)cc1)C(=O)O
inactive: [5]

C=C1C2CC[C@@]3(C)C(c4ccoc4)OC(=O)C[C@@]13OC1CC(O)C(C)(C)C(CC(=O)OC)[C@@]12C (stereo partly drawn)
inactive: [5]

COc1ccc(C[C@@H]2c3cc(OC)c(OC)cc3CC[N@+]2(C)CCC(=O)OCCCCCOC(=O)CC[N@@+]2(C)CCc3cc(OC)c(OC)cc3[C@H]2Cc2ccc(OC)c(OC)c2)cc1OC
not listed: CP192 | [5] | [6]
inactive: all other assays above

C[C@@H]1COc2c(N3CCN(C)CC3)c(F)cc3c(=O)c(C(=O)O)cn1c23
not listed: [4] | W2 | [5] | [6]
inactive: all other assays above

CC1(C)S[C@@H]2[C@H](NC(=O)[C@H](C(=O)O)c3ccsc3)C(=O)N2[C@H]1C(=O)O
not listed: [1] | CP297 | [5] | [6]
inactive: all other assays above

Cn1c(=O)c2c(ncn2C[C@@H](O)CO)n(C)c1=O
not listed: CP191 | [5] | [6]
inactive: all other assays above

CC(=O)Oc1cc(OC(C)=O)c2c(c1)OC(c1ccc(OC(C)=O)c(OC(C)=O)c1)C(OC(C)=O)C2 (stereo not drawn)
inactive: [5]

COC(=O)C1OC(=O)C2OC23[C@]2(C)C(O)CC4C(C)(C)C(OC(C)=O)CC(OC(C)=O)[C@@]4(C)C2CC[C@@]13C (stereo partly drawn)
inactive: [5]

NC(N)=NC[C@@H]1COC2(CCCCC2)O1
not listed: DIV17 | [5] | [6]
inactive: all other assays above

CCN1C(=O)N[C@@H](c2ccccc2)C1=O
not listed: ATS95 | [5] | [6]
inactive: all other assays above

CCN[C@@H]1C[C@H](C)S(=O)(=O)c2sc(S(N)(=O)=O)cc21
not listed: [3] | [5] | [6]
inactive: all other assays above

CC1CC2C3CCC4=CC(=O)C=C[C@@]4(C)[C@]3(F)C(O)C[C@]2(C)[C@]1(O)C(=O)CO (stereo partly drawn)
inactive: [5]

CC(=O)N(CC(O)CN(C(C)=O)c1c(I)c(C(=O)NC[C@@H](O)CO)c(I)c(C(=O)NC[C@@H](O)CO)c1I)c1c(I)c(C(=O)NC[C@@H](O)CO)c(I)c(C(=O)NC[C@@H](O)CO)c1I
not listed: DIV14 | W2 | [5] | [6]
inactive: all other assays above

C1CCN2C[C@H]3C[C@H](CN4CCCCC34)C2C1 (stereo partly drawn)
inactive: [5]

COc1ccc(-c2nc3cnc(N(C)C)nc3n(C[C@H]3CCCO3)c2=O)cc1
inactive: [6]

Nc1ncnc2c1ncn2C1OC(CO)C(O)C1O (stereo not drawn)
inactive: [5]

O=c1c(O)c(-c2ccc(O)cc2)oc2ccccc12
inactive: [5]

Cc1cccc(CNc2ccnc(-c3ccccc3Cl)n2)c1
inactive: [6]

COCCn1c(=O)c(-c2cccc(Cl)c2)nc2cncnc21
inactive: [6]

COc1ccc(-n2c(=O)c(-c3cccc(F)c3)nc3cncnc32)cc1
inactive: [6]

COc1cccc(-c2cncnc2NCc2cccc(C)c2)c1
active: [6] 25.1 µM

CCNc1ncc2nc(-c3ccc(F)cc3)c(=O)n(Cc3ccc(F)cc3)c2n1
inactive: [6]

COc1cccc(Nc2ncc3nc(CCc4ccccc4)c(=O)n(Cc4cccs4)c3n2)c1
inactive: [6]

Cc1noc(C)c1-c1cncnc1-n1ccnc1
inactive: [6]

N=c1ccn2c(n1)OC1C(O)C(CO)OC12 (stereo not drawn)
inactive: [5]

N#Cc1cccc(-c2nccc(NCc3cccnc3)n2)c1
active: [6] 14.1 µM

CCNc1ncc2nc(-c3ccc(F)cc3)c(=O)n(-c3ccccc3)c2n1
inactive: [6]

Cn1c(=O)c(CCc2ccccc2)nc2cnc(N3CCOCC3)nc21
inactive: [6]

COc1cccc(Cn2c(=O)c(-c3cn(C)c4ccccc34)nc3cncnc32)c1
inactive: [6]

Nc1ccccc1C(=O)CC(N)C(=O)O (stereo not drawn)
inactive: [5]

Nc1ccn(C2OC(CO)C(O)C2O)c(=O)n1 (stereo not drawn)
inactive: [5]

N#CCCn1c(=O)c(-c2cccs2)nc2cnc(Nc3ccccc3)nc21
inactive: [6]
